Screens: PubChem, several laboratories
Vif inh – HIV Vif self-association inhibitors, primary screen, imaging, HEK293T, single point | HEK293T cells, Vif self-association by quenched fluorescence, 24 h | inhibition, % at 7.49 µM | hit rate 0.35% among 340,000 | AID 602346, 2012; in the data active = inhibition above about 50%, passing the limit was not always enough
SKN-1 inh – suppressors of acrylamide-induced Pgst-4::GFP reporter in worms, primary screen, SKN-1 inhibitor project, whole organism, uHTS, GFP/RFP fluorescence ratio, strain VP596; C. elegans VP596 Pgst-4::GFP/RFP ratio, 24 h; inhibition, % at 21.8 µM; hit rate 0.49% among 360,000; AID 624304, 2012;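 active = interference check ratio from 0.5 to 1.5 plus GFP to RFP signal ratio inhibition reaching or exceeding a fixed threshold, cut at about 30% in these data, passing the limit was not always enough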
GRIN3A LBD mod – binders of NR3A ligand-binding domain, primary screen, biophysical, differential scanning fluorimetry, uHTS | Glutamate receptor ionotropic, NMDA 3A (GRIN3A) ligand-binding domain | NR3A LBD differential scanning fluorimetry, Tm shift; 0% = protein alone, 100% = glycine-bound protein | Tm shift relative to glycine control, % at 25 µM | hit rate 2.5% among 340,000;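 active = melting temperature shift of at least 10% of the positive control shift, at one fixed dose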
NadD block – inhibitors of S. aureus NadD, primary screen, biochemical, colorimetric, uHTS; Nicotinate-nucleotide adenylyltransferase NadD (Staphylococcus aureus N315); purified NadD enzyme, colorimetric absorbance read-out; inhibition, % at 20 µM; hit rate 0.78% among 360,000; in the data active = inhibition above about 26%
esBAF inh – Bmi1 luciferase reporter increase in mESCs, primary screen, esBAF inhibitor project, mouse ES cells, Bmi1 luciferase knock-in, single point | reporter increase, % at 12.5 µM | hit rate 2% among 350,000 | 24 h; 100% = twice the neutral-well signal; in the data active = activation above about 40%;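 also: a rise in the Bmi1 reporter signal indicates esBAF inhibition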
SMARCA2 act – SMARCA2 (BRM) function activators, primary screen, cell-based, luminescence, high throughput; activation, % at 9.1 µM; hit rate 1% among 370,000; MG213 cells, MMTV-luciferase reporter, dexamethasone, overnight; in the data active = activation above about 7.8%
Large screens that a line does not name were inactive. Sampled rows, rich in hits. Any-hit rate of the full collection: about 5.2%.

Cc1nc(-c2ccc(C(=O)Nc3ccc(F)cc3)cc2)cs1	GRIN3A LBD mod 10.9
CO[C@@H]1CN(C)C(=O)c2ccc(NS(=O)(=O)c3ccc(Cl)cc3)cc2OC[C@@H](C)N(C(=O)Cc2cccnc2)C[C@H]1C	none (no result: Vif inh, SKN-1 inh, GRIN3A LBD mod, NadD block, SMARCA2 act)
CN1C(=O)c2cc(NC(=O)NCc3ccccc3)ccc2OC[C@@H]2O[C@@H](CC(=O)O)CC[C@H]21	none (no result: Vif inh, SKN-1 inh, GRIN3A LBD mod, NadD block, SMARCA2 act)
O=C(NCC[C@H]1CC[C@H](NC(=O)C2CCCC2)[C@@H](CO)O1)c1ccc(F)cc1	none (no result: Vif inh, SKN-1 inh, GRIN3A LBD mod, NadD block, SMARCA2 act)
CO[C@H]1CN(C)C(=O)c2ccc(NC(=O)c3cccc(F)c3)cc2OC[C@@H](C)N(C)C[C@H]1C	none (no result: Vif inh, SKN-1 inh, GRIN3A LBD mod, NadD block, SMARCA2 act)
O=C(NC(=S)Nc1ncccn1)c1ccc(F)cc1	esBAF inh 62.3
Cc1c(NC(=O)C2CCN(S(=O)(=O)c3ccc(Cl)cc3)CC2)c(=O)n(-c2ccccc2)n1C	GRIN3A LBD mod 13
O=C(C[C@H]1CC[C@@H]2[C@H](COC[C@H](O)CN2C(=O)c2ccncc2)O1)NCc1ccc(-c2ccccc2)cc1	none (no result: Vif inh, SKN-1 inh, GRIN3A LBD mod, NadD block, SMARCA2 act)
C[C@H](CO)N1C[C@H](C)[C@@H](CN(C)S(=O)(=O)c2ccc(Cl)cc2)Oc2c(NS(C)(=O)=O)cccc2C1=O	none (no result: Vif inh, SKN-1 inh, GRIN3A LBD mod, NadD block, SMARCA2 act)
Oc1ccc(C=NNC(=S)Nc2cccnc2)nc1	GRIN3A LBD mod 11.0 (no result: esBAF inh)
C[C@H](CO)N1C[C@H](C)[C@@H](CN(C)Cc2ccncc2)Oc2cc(-c3cccnc3)ccc2S1(=O)=O	none (no result: Vif inh, SKN-1 inh, GRIN3A LBD mod, NadD block, SMARCA2 act)
COc1cccc(NC(=O)c2ccc(CN3CCOCC3)cc2)c1	none
COc1ccc(N(CC(=O)Nc2cccc(SC)c2)S(C)(=O)=O)cc1	esBAF inh 45.3
CN(C)c1ccc(NC(=O)c2ccc(COc3cccc(Cl)c3)o2)cc1	esBAF inh 74
C[C@@H]1CN([C@@H](C)CO)C(=O)c2cc(NS(=O)(=O)c3ccccc3)ccc2O[C@H]1CN(C)S(C)(=O)=O	none (no result: Vif inh, SKN-1 inh, GRIN3A LBD mod, NadD block, SMARCA2 act)
Cc1ccc(S(=O)(=O)NCC(c2cccnc2)N2CCN(Cc3ccccc3)CC2)cc1 (stereo not given)	none
O=C(Nc1ccc2c(c1)Cc1ccccc1-2)c1ccncc1	GRIN3A LBD mod 18 (no result: esBAF inh)
Cc1noc(C)c1NC(=O)N(C)C[C@@H]1OCCCC[C@@H](C)Oc2ccc(NC(=O)Cc3ccccc3)cc2C(=O)N([C@H](C)CO)C[C@H]1C	none (no result: Vif inh, SKN-1 inh, GRIN3A LBD mod, NadD block, SMARCA2 act)
C=CCNC(=O)c1onc(CSc2cccc(C)c2)c1C(=O)O	GRIN3A LBD mod 13
S=C(Nc1ccc(Cl)c(Cl)c1)N1CCN(c2ccccn2)CC1	GRIN3A LBD mod 11.0
O=C(CN1CCN(Cc2ccccc2)CC1)Nc1cccc(S(=O)(=O)N2CCCCCC2)c1	none (no result: esBAF inh)
c1cncc(-c2csc(-c3cccnc3)n2)c1	none
Cc1cc2nc(CCN(Cc3cccnc3)C(=S)Nc3ccc(F)cc3)[nH]c2cc1C	GRIN3A LBD mod 27
CCCNC(=O)C[C@@H]1CC[C@@H]2[C@@H](COc3ccc(NC(=O)c4ccc(Cl)cc4)cc3C(=O)N2C)O1	none (no result: Vif inh, SKN-1 inh, GRIN3A LBD mod, NadD block, SMARCA2 act)
CCCn1cnc2c(SCc3ccccn3)nc(N)nc21	none
COCC(=O)Nc1ccc2c(c1)OC[C@@H](C)N(Cc1cc(F)ccc1F)C[C@H](C)[C@H](OC)CN(C)C2=O	none (no result: Vif inh, SKN-1 inh, GRIN3A LBD mod, NadD block, SMARCA2 act)
O=C(NNC(=O)c1cc2ccccc2cc1O)NC1CCCCC1	none
COc1ccc(C2CC(c3ccccc3)n3nnnc3N2)cc1 (stereo not given)	GRIN3A LBD mod 411.4
O=C(CSc1nnc(-c2ccco2)n1Cc1ccccc1)c1ccccc1	esBAF inh 44 (no result: Vif inh)
Brc1ccc(-c2nc(-c3ccncc3)no2)o1	SKN-1 inh 49
N#CC1=C(N)NC(SCC(=O)Nc2ccc(Br)cc2)=C(C#N)C12CCCCC2	GRIN3A LBD mod 31
O=C(Nc1ccncc1)Nc1ccccc1Cl	none (no result: esBAF inh)
CC(C)(C)c1csc(N(CCC#N)CCC#N)n1	GRIN3A LBD mod 14
CCOC(=O)C(Cc1cc(C(C)=O)ccc1OCC)C(=O)OCC	SKN-1 inh 37.9
Cc1cc(/C=C2\SC(=S)NC2=O)c(C)n1-c1cccc(O)c1	NadD block 30 (no result: esBAF inh)
O=C(Nc1ccc(Cl)c(C(F)(F)F)c1)c1ccco1	SKN-1 inh 44
O=C(C[C@@H]1CC[C@H]2[C@@H](COC[C@@H](O)CN2C(=O)c2ccc(F)cc2)O1)Nc1nccs1	none (no result: Vif inh, SKN-1 inh, GRIN3A LBD mod, NadD block, SMARCA2 act)
CO[C@@H]1CN(C)C(=O)c2ccc(NC(=O)c3ccccn3)cc2OC[C@@H](C)N(C(=O)C2CCCC2)C[C@H]1C	none (no result: Vif inh, SKN-1 inh, GRIN3A LBD mod, NadD block, SMARCA2 act)
C[C@@H]1CN([C@@H](C)CO)C(=O)c2cc(NC(=O)Nc3cccc4ccccc34)ccc2O[C@@H]1CN(C)CC1CCCCC1	none (no result: Vif inh, SKN-1 inh, GRIN3A LBD mod, NadD block, SMARCA2 act)
CC1=Nc2ccc(C)cc2/C1=C/c1c(N)n2c(S(=O)(=O)C(C)C)nsc2nc1=O	GRIN3A LBD mod 17.6
CCCOP(=O)(OCCC)c1c([N+](=O)[O-])cc(C(F)(F)F)cc1[N+](=O)[O-]	GRIN3A LBD mod 11 (no result: esBAF inh)
CCOP(=O)(OCC)c1nc(-c2cccc3ccccc23)oc1NCCc1ccc(OC)cc1	GRIN3A LBD mod 16
N#Cc1cccc(NC(=O)CSc2nnc(-c3n[nH]c4ccccc34)o2)c1	GRIN3A LBD mod 71 (no result: esBAF inh)
COc1ccc(OCc2nnc(SCC(=O)NC3CCCCC3)o2)cc1	none
CCn1c(O)c(C=Nc2ccccc2)sc1=O	none
O=[N+]([O-])c1ccc2cn[nH]c2c1	GRIN3A LBD mod 14
Cc1[nH][nH]c(=O)c1C(c1c(C)[nH][nH]c1=O)c1cn(Cc2ccc(F)cc2)c2ccccc12	none (no result: esBAF inh, SMARCA2 act)
Cc1noc(C)c1NC(=O)Nc1ccc2c(c1)C(=O)N([C@H](C)CO)C[C@H](C)[C@@H](CN(C)C)OCCCC[C@@H](C)O2	none (no result: Vif inh, SKN-1 inh, GRIN3A LBD mod, NadD block, SMARCA2 act)
Cc1ccc2[nH]c(O)c(N=NC(=O)c3ccc(NS(=O)(=O)c4cccs4)cc3)c2c1	NadD block 43
CC1=NN(c2ccccc2)C(=O)C1=Cc1ccccc1	none (no result: Vif inh, GRIN3A LBD mod)
CCCn1cnc2cc(NCc3cccc(OC)c3O)ccc21	SKN-1 inh 35.3, esBAF inh 55.6
O=C(Nc1ccc([N+](=O)[O-])cc1)N1CCc2ccccc2C1	esBAF inh 51
CC(=O)Nc1ccc(Nc2ccc([N+](=O)[O-])cn2)cc1	GRIN3A LBD mod 11
O=C(Nc1ccc(S(=O)(=O)Nc2ncccn2)cc1)C1CC(=O)N(c2ccc(Cl)cc2)C1 (stereo not given)	Vif inh 56.3
COc1ccc(Cl)cc1NC(=O)c1nnn(CC(=O)Nc2ccc3c(c2)OCO3)c1N	GRIN3A LBD mod 20.3
